# Results: PubChem BioAssay (NCATS)
# Records with an inconclusive call do not appear. A call without a number means that no potency is given here. Active and inactive are the calls of the source. Calls come from the whole dose curve; as a rule, active = well fitted inhibition curve with a large enough effect; inconclusive = small, poorly fitted or top-dose-only effect; inactive = flat fitted curve, though single readings scatter.
# Tested on: CP201
# Assay: qHTS profiling for inhibitors of Plasmodium falciparum proliferation (AID 504749); note: nearly all actives have a fitted effect of over 60% in size
# Details: P. falciparum in erythrocytes, SYBR Green DNA, 72 h; series mostly up to 28.7 µM
# In short: (§1)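 Fluorescence of SYBR Green-bound parasite DNA, read at 485/535 nm, served as the growth measure. Infected erythrocytes were cultured with compound 72 h; artemisinin (0.29 uM) and DMSO wells defined the normalization range.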
# Potency is the fitted concentration of half-maximal effect.
row,Structure (SMILES),Potency
1,O=c1cc(O)c(Cl)c[nH]1,inactive
2,Cn1nnc2c(C(N)=O)ncn2c1=O,inactive
3,CNC1CCCN(c2c(F)cc3c(=O)c(C(=O)O)cn(C4CC4)c3c2OC)C1 (stereo unspecified),inactive
4,C#CCN[C@@H]1CCc2ccccc21,inactive
5,COc1cc(NCc2ccc3nc(N)nc(N)c3c2C)cc(OC)c1OC,4.78 µM (active)
6,N[C@@H](C(=O)N[C@@H]1C(=O)N2C(C(=O)O)=C(Cl)CS[C@H]12)c1ccccc1,inactive
7,CN(C)CCc1c[nH]c2ccc(CS(=O)(=O)N3CCCC3)cc12,inactive
8,C[C@]12C=CC(=O)C=C1CC[C@@H]1[C@@H]2C(=O)C[C@@]2(C)[C@H]1CC[C@]2(O)C(=O)CO,inactive
9,Nc1[nH]c(=O)ncc1F,inactive
10,COc1ccc(-c2ccc3cc(C(=O)O)ccc3c2)cc1C12CC3CC(CC(C3)C1)C2,inactive
11,O=NN(CCCl)C(=O)NC1CCCCC1,inactive
12,CC[C@H](C)C(=O)O[C@H]1C[C@@H](C)C=C2C=C[C@H](C)[C@H](CC[C@@H]3C[C@@H](O)CC(=O)O3)[C@H]21,inactive
13,Cc1cccc(Nc2ccncc2S(=O)(=O)NC(=O)NC(C)C)c1,inactive
14,CN1CCN(c2c(F)cc3c(=O)c(C(=O)O)cn(CCF)c3c2F)CC1,inactive
15,CCOC(=O)[C@H](CCc1ccccc1)N[C@H]1CS[C@H](c2cccs2)CN(CC(=O)O)C1=O,inactive
16,N=C(N)c1ccc(OCCCCCOc2ccc(C(=N)N)cc2)cc1,1.69 µM (active)

# Tested on: CP203
# Assay: as above
# Details: P. falciparum in erythrocytes, SYBR Green DNA, 72 h; series mostly up to 28.7 µM
# In short: as §1
row,Structure (SMILES),Potency
1,NC(=O)N1c2ccccc2CC(=O)c2ccccc21,inactive
2,CNS(=O)(=O)Cc1ccc2[nH]cc(CCN(C)C)c2c1,inactive
3,CCCc1cc(C(N)=S)ccn1,inactive
4,CCCN[C@H]1CCc2nc(N)sc2C1,inactive
5,COc1ccc(C(=O)CC(=O)c2ccc(C(C)(C)C)cc2)cc1,inactive
6,CC(C)Cn1cnc2c(N)nc3ccccc3c21,inactive
7,Nc1nc(N)nc(-c2cc(Cl)ccc2Cl)n1,inactive
8,OC(Cn1cncn1)(Cn1cncn1)c1ccc(F)cc1F,inactive
9,CC(C)OC(=O)C(C(=O)OC(C)C)=C1SC=CS1,inactive
10,NCCCC(O)(P(=O)(O)O)P(=O)(O)O,inactive
11,CC1=CC(=O)c2ccccc2C1=O,inactive
12,Nc1ccc(S(=O)(=O)Nc2ccccn2)cc1,inactive
13,Cc1noc(NS(=O)(=O)c2ccc(N)cc2)c1C,inactive
14,O=c1cc(O)c(Cl)c[nH]1,inactive
15,Cn1nnc2c(C(N)=O)ncn2c1=O,inactive
16,CNC1CCCN(c2c(F)cc3c(=O)c(C(=O)O)cn(C4CC4)c3c2OC)C1 (stereo unspecified),inactive
17,COc1cc(NCc2ccc3nc(N)nc(N)c3c2C)cc(OC)c1OC,4.78 µM (active)
18,N[C@@H](C(=O)N[C@@H]1C(=O)N2C(C(=O)O)=C(Cl)CS[C@H]12)c1ccccc1,inactive
19,CN(C)CCc1c[nH]c2ccc(CS(=O)(=O)N3CCCC3)cc12,inactive
20,C[C@]12C=CC(=O)C=C1CC[C@@H]1[C@@H]2C(=O)C[C@@]2(C)[C@H]1CC[C@]2(O)C(=O)CO,inactive
21,Nc1[nH]c(=O)ncc1F,inactive
22,CC[C@H](C)C(=O)O[C@H]1C[C@@H](C)C=C2C=C[C@H](C)[C@H](CC[C@@H]3C[C@@H](O)CC(=O)O3)[C@H]21,inactive
23,Cc1cccc(Nc2ccncc2S(=O)(=O)NC(=O)NC(C)C)c1,inactive
24,CN1CCN(c2c(F)cc3c(=O)c(C(=O)O)cn(CCF)c3c2F)CC1,inactive
25,CCOC(=O)[C@H](CCc1ccccc1)N[C@H]1CS[C@H](c2cccs2)CN(CC(=O)O)C1=O,inactive
